# Data taken from PubChem BioAssay (NCATS).
# Inconclusive results are not listed. A number with no mark means an inactive call. Activity calls are given as the source filed them. Calls come from the whole dose curve; as a rule, active = well fitted curve in the direction sought with a large enough effect; inconclusive = small, poorly fitted or top-dose-only effect, or another doubt; inactive = no such curve, though single readings can be large; an effect the other way counts as inactive or inconclusive.
# Columns and labels:
# [1] = biological target: Cellular tumor antigen p53 (Homo sapiens) (UniProt P04637); assay: Primary qHTS for small molecule compounds that upregulate eGFP-tagged delta133p53alpha (in N-terminal) cells. (AID 2060322); settings: NCI-H358 eGFP-delta133p53alpha fluorescence, 24 h; activation: active compounds read high; note: nearly all actives have a fitted effect of over 75% in size; note: potency is the fitted concentration of half-maximal effect;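 for activation: series mostly up to about 56 µM; 0% = DMSO vehicle and 100% = reference activator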
# Outline: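 NCI-H358 cells pre-induced 24 h with 10 ng/ml doxycycline to express N-terminal eGFP-delta133p53alpha, then dosed 24 h at 37C without doxycycline; fixed, Hoechst-stained, GFP intensity by laser scanning cytometry, normalized to DMSO (0%) and 57.5 uM 5-azacytidine (100%).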
# [2] = biological target: Aldehyde dehydrogenase, mitochondrial (Homo sapiens) (UniProt P05091); assay: qHTS for Inhibitors of the Aldehyde Dehydrogenase Family (ALDH2) Primary screen (AID 2061308);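 note: plate controls were vehicle for no effect and reference inhibitor for full effect; nearly all actives have a fitted effect of over 55% in size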
# Chain of Cellular tumor antigen p53 (Homo sapiens) (P04637 whole entry, looked up): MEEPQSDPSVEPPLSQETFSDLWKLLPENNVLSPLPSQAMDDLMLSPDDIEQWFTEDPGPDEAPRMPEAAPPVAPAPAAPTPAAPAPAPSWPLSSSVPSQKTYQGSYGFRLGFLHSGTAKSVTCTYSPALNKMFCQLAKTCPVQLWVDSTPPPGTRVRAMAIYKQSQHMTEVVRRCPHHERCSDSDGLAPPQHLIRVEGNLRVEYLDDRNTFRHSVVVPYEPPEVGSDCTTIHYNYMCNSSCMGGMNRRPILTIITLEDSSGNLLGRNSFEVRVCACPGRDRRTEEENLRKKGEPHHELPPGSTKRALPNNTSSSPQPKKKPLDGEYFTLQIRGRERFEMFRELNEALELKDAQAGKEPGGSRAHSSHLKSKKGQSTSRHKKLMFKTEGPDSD
Compound,activation [1],Potency [2],Potency [1],"activity change, negative = inhibition [2]"
O=C(/C=C/c1ccc(O)c(O)c1)OCc1ccccc1O[C@@H]1O[C@H](CO)[C@@H](O)[C@H](O)[C@H]1O,8.4%,inactive,–,–
O=C(c1ccc(C#Cc2cccc(F)c2)cn1)N1CC2CC2C1 (stereo unspecified),-1%,inactive,–,–
C=C1C(=O)OC[C@@H]1C/C=C(\C)CC1CC(C)C(=O)O1 (stereo partly specified),–,inactive,23.9 µM (active),–
C=C[C@H]1[C@H](O[C@@H]2O[C@H](CO)[C@@H](O)[C@H](OC(=O)/C=C/c3ccc(O)c(OC)c3)[C@H]2O)OC=C2C(=O)OCC[C@]21O,-1.53%,inactive,–,–
N#CC(CCCN1CCN(/N=C/c2cccnc2)CC1)(c1ccccc1)c1ccccc1,-7.16%,inactive,–,–
C[C@@H]1O[C@@H](O[C@H]2[C@H](O[C@H]3CC[C@@]4(C)C(CC[C@]5(C)C4CC=C4[C@@H]6CC(C)(C)CC[C@]6(C(=O)O[C@@H]6OC[C@H](O)[C@H](O)[C@H]6O[C@@H]6O[C@@H](C)[C@H](O[C@@H]7O[C@H](CO)[C@@H](O)[C@H](O)[C@H]7O)[C@H](O)[C@H]6O)[C@H](O)C[C@]45C)C3(C)C)O[C@H](CO)[C@@H](O[C@@H]3OC[C@@H](O)[C@H](O)[C@H]3O)[C@@H]2O)[C@H](O)[C@H](O)[C@H]1O (stereo partly specified),-2.29%,–,–,-18.4% [at 11.2 µM]
CC1(C)C=Cc2c(ccc3c2[N+]([O-])=C2C3(O)CC34NC(=O)C5(CCCN5C3=O)CC4C2(C)C)O1 (stereo unspecified),6.25%,inactive,–,–
COc1ccc(/C=C/C(=O)O[C@@H]2[C@@H](O)[C@@H](O)[C@H](O[C@@H]3C=C(CO)[C@H]4[C@H](O[C@@H]5O[C@H](CO)[C@@H](O)[C@H](O)[C@H]5O)OC=C[C@H]43)O[C@H]2C)cc1O,-6.87%,inactive,–,–
